Measured values reported in PubChem BioAssay (NCATS).
Inconclusive results are not listed. Activity calls are given as the source filed them. The call rests on the fitted dose curve; in most records, active means well fitted inhibition curve with a large enough effect; inconclusive means small, poorly fitted or top-dose-only effect; inactive means flat fitted curve, though single readings scatter.

The molecules below were run on Zika virus NS2B-NS3 protease (assay: Primary screen GU AMC qHTS for Zika virus inhibitors (AID 1347154;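 further: 0% = no-inhibitor control and -100% = no-enzyme control; nearly all actives have a fitted effect of over 70% in size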)). Conditions: Zika NS2B-NS3 unlinked protease, AMC fluorogenic substrate; series mostly up to 54.1 µM; activity change, negative = inhibition: at the top concentration.
Procedure, shortened: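 Unlinked Zika NS2B hydrophilic domain–NS3 protease complex at 25 nM in 10 mM Tris-HCl pH 8.0, 0.01% Tween 20, with an AMC peptide substrate. Fluorescence change (340/450 nm) over 15 min at room temperature, normalized to controls, fitted to 4-parameter Hill.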

SMILES	activity change, negative = inhibition	Potency
NC1=NC(=O)C(c2ccccc2)O1 (configuration not stated)	1.16% (inactive)	–
COc1cc(OC)c(OC)cc1C=O	2.12% (inactive)	–
C=CCC1(C(C)CC)C(=O)NC(=O)NC1=O (configuration not stated)	-0.25% (inactive)	–
CN(C)CCc1c[nH]c2cccc(OP(=O)(O)O)c12	3.52% [at 104 µM] (inactive)	–
C[C@H]1[C@@H]2Cc3ccc(O)cc3[C@@]1(C)CCN2C	2.69% [at 194 µM] (inactive)	–
C=CCN1C[C@H](C)N([C@H](c2ccc(C(=O)N(CC)CC)cc2)c2cccc(OC)c2)C[C@H]1C	–	inactive
Nc1ccccc1	-1.4% (inactive)	–
CNCC(=O)c1ccc(O)c(O)c1	-3.66% (inactive)	–
C[C@@H](N)[C@@H](O)c1ccccc1	-4.99% (inactive)	–
C[C@@H]1CC2=CC(=O)CC[C@@H]2[C@H]2CC[C@@]3(C)[C@@H](CC[C@]3(C)O)[C@@H]21	-4.05% (inactive)	–
Clc1ccc(C(c2ccc(Cl)cc2)C(Cl)(Cl)Cl)cc1	-13.2% (inactive)	–
CN1CC[C@]23c4c5ccc(O)c4O[C@H]2[C@@H](O)CC[C@H]3[C@H]1C5	1.5% [at 104 µM] (inactive)	–
CC(Cc1ccccc1)N(C)Cc1ccco1 (configuration not stated)	-2.79% (inactive)	–
Nc1ccc([As](=O)(O)O)cc1	-1.72% (inactive)	–
CCN(CCO)CCn1c(Cc2ccccc2)nc2c1c(=O)n(C)c(=O)n2C	-2.66% (inactive)	–
CC(=O)OCC1=C(C(=O)O)N2C(=O)[C@@H](N)[C@H]2SC1	2.84% [at 25.8 µM] (inactive)	–
C[C@H](N)C(=O)c1ccccc1	1.33% [at 104 µM] (inactive)	–
COP(=S)(OC)SCN1C(=O)c2ccccc2C1=O	5.39% (inactive)	–
NNc1ccccc1	-1.21% (inactive)	–
CN1C(=O)COc2c(C(=O)NC3CN4CCC3CC4)cc(Cl)cc21 (configuration not stated)	–	inactive
CCN[C@@H](C)Cc1ccccc1	3.24% [at 104 µM] (inactive)	–
COC(=O)C(Cl)C(=O)OC	0.282% (inactive)	–
